CYP2C19 inh: inhibitors of human CYP2C19; P33261; inhibition, % at 5 µM; hit rate 21% among 96,000; AID 778; CYP2C19 Supersomes, luciferin-H EGE luminescence, 30 min;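 active means CYP2C19 inhibition above a set limit at 5 µM in the primary screen, cut at about 50% in these data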;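 further: plate controls were negative control wells for no effect and 2.5 mM tranylcypromine positive control for full effect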
CYP2C9 activ: increases human cytochrome P450 2C9 activity | P11712 | recombinant CYP2C9, luciferin-H conversion, luminescence; stronger effect = higher value; factor 1 = untreated enzyme, 0 = blocked | activation factor at 5 µM | hit rate 1.4% among 96,000;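 active means activation factor of 2 or more for CYP2C9 at a 5 µM dose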;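 further: 0 = sulfaphenazole-blocked wells and 1 = vehicle-only wells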
CYP2C19 activ: activators of human cytochrome P450 2C19. P33261. recombinant CYP2C19, luciferin-H EGE luminescence; stronger effect = higher value; 0 = fully inhibited enzyme, 1 = untreated enzyme. activation factor at 5 µM. 96,000 tested, under 10 active;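 active means activation factor of at least 2 at 5 µM in the primary screen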;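 further: 0 = wells with 2.5 mM tranylcypromine and 1 = vehicle-only wells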
CYP2C9 inhib: blocks human cytochrome P450 2C9. P11712. CYP2C9 Supersomes, luciferin-H conversion, luminescence. inhibition, % at 5 µM. hit rate 20% among 96,000;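 active means blocking of liver enzyme CYP2C9 beyond about 50% at 5 µM, limit read from the data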
CD11b adhes enh: increases human CD11b/CD18 adhesion to fibrinogen; P05107+P11215; K562 CD11b/CD18 adhesion to fibrinogen, ATPlite luminescence; activation, % at 10 µM; hit rate 0.07% among 93,000; AID 1499;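 active means 10 µM primary screen giving 50% or more activity, confirmed by 40% or more on retest at that dose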
Target sequence (P05107 whole entry, looked up, other chains not shown): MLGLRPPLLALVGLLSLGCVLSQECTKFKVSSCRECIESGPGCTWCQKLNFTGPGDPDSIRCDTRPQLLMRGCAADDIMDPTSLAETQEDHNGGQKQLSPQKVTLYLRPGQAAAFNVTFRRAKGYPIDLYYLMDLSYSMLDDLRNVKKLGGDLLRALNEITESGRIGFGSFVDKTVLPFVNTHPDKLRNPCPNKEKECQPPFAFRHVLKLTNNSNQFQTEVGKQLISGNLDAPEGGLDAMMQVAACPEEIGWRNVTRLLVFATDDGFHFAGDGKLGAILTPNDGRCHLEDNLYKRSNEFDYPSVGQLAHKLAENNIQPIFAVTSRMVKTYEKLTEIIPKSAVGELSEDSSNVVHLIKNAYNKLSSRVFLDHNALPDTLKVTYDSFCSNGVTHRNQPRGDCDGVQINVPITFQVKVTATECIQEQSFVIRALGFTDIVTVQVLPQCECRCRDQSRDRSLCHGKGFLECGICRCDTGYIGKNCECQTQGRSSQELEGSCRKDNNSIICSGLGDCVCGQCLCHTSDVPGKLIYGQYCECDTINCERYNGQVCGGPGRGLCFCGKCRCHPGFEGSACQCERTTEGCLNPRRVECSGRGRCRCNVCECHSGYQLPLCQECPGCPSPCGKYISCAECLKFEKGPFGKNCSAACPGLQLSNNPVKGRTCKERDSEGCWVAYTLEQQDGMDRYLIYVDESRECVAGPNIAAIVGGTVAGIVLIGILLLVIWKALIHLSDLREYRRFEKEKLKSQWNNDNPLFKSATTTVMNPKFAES
Mac1 fbg inh: blocks human CD11b/CD18 adhesion to fibrinogen | P05107+P11215 | K562 CD11b/CD18 adhesion to fibrinogen, ATPlite luminescence; Mn2+ added to activate the integrin | inhibition, % at 10 µM | hit rate 0.54% among 93,000;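 active means primary inhibition of 50% or more at 10 µM, then 40% or more on retest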
Active calls of the source: *; / = no result given. Hits are enriched below; roughly 28% of the tested compounds scored in any of these assays.

SMILES | CYP2C19 inh | CYP2C9 activ | CYP2C19 activ | CYP2C9 inhib | CD11b adhes enh | Mac1 fbg inh
N=c1ccccn1CC(O)COc1ccccc1 (stereo not drawn) | 4 | 1.1 | 1 | -7 | -2 | -15
COc1cccc(NC(=O)CNC(C)CCC(C)C)c1 (stereo not drawn) | 79* | 0.7 | 0.2 | 26 | -2 | -8
CCCCNc1ccc2nsnc2c1[N+](=O)[O-] | / | / | / | / | -2 | 4
FC(F)(F)c1cnc(Sc2nnc(-c3cccs3)n2CC2CCCO2)c(Cl)c1 (stereo not drawn) | 89* | 1.1 | 0.1 | -7 | -2 | 6
Cc1ccc2nsnc2c1S(=O)(=O)N(Cc1ccco1)Cc1cc2ccc(C)c(C)c2[nH]c1=O | 2 | 0.9 | 1 | 8 | 1 | 2
CCN(CC)S(=O)(=O)c1cccc(-c2nnc(SCCOc3ccccc3)o2)c1 | 94* | 1.4 | 0.1 | -38 | -6 | 35
Cc1nc(CC(=O)N2CCN(c3cccc(C)c3C)CC2)cs1 | 84* | 1.3 | 0.2 | -30 | -6 | -1
CS(=O)(=O)N(Cc1ccco1)CC(O)Cn1c2ccccc2c2ccccc21 (stereo not drawn) | 63* | 0.4 | 0.4 | 59* | 1 | -12
CCN1CCN(c2nc3ccccc3nc2C(C#N)C(=O)OCc2ccccc2)CC1 (stereo not drawn) | 82* | 0.4 | 0.2 | 57* | -2 | 5
CN(C(=O)CN1CCC(NC(=O)C2CCCCC2)CC1)C1CCCCC1 | 2 | 1 | 1 | 0 | 5 | -16
C[C@H](N)c1nnc(SCc2c(Cl)cccc2Cl)o1 | 99* | 0.4 | 0 | 58* | 2 | 7
CC(=O)OC1CC(n2ccc(NC(=O)c3ccccc3)nc2=O)OC1CO (stereo not drawn) | -9 | 1 | 1.1 | -3 | -2 | -2
O=C(NC(=S)N(Cc1ccccc1)Cc1ccccc1)c1ccccc1F | 22 | 0.5 | 0.8 | 53* | 0 | 9
O=C(CN1C(=O)NC2(CCCc3ccccc32)C1=O)N1CCN(C(=O)c2ccco2)CC1 (stereo not drawn) | 0 | 0.9 | 1 | 6 | -2 | -22
CN(C)S(=O)(=O)c1cccc(C(=O)NCc2cccs2)c1 | 51* | 0.4 | 0.5 | 60* | -3 | -4
CCN1CCN(C(=O)C2CCN(S(=O)(=O)c3cccc4cccnc34)CC2)CC1 | -15 | 1.7 | 1.2 | -72 | -5 | -13
N#Cc1nc(COc2ccc(Cl)cc2Cl)oc1N1CCOCC1 | 70* | 0.6 | 0.3 | 44 | 0 | -12
COc1ccc(N2CCN(C(c3nnnn3CCc3ccccc3)C(C)C)CC2)cc1 (stereo not drawn) | 15 | 0.8 | 0.8 | 20 | 1 | -10
CCN=C1SC(CC(=O)Nc2sc3c(c2C#N)CCCC3)C(=O)N1CC (stereo not drawn) | 20 | 0.5 | 0.8 | 53* | 6 | 6
COc1ccc(C(=O)CN2C(=O)c3ccccc3C2=O)c(OC)c1C | 83* | 0.3 | 0.2 | 72* | 2 | -29
Cc1[nH]n(-c2ccccc2)c(=O)c1C(C[N+](=O)[O-])c1ccccc1Cl (stereo not drawn) | 88* | 0.1 | 0.1 | 92* | -3 | -4
CCn1c(CCNC(=O)c2cccs2)nnc1SCC(=O)NC1CCCCC1 | 0 | 1 | 1 | -1 | 4 | -21
COC(=O)CC/C(O)=C1/C(=N)CC(C)(C)CC1=O | 0 | 1 | 1 | 3 | -3 | -1
COc1cccc(NC(=O)c2ccco2)c1 | 42 | 0.9 | 0.6 | 8 | -2 | -1
CCN(CC)C(=O)N1CCC(NC(=O)Cc2ccccc2)CC1 | 14 | 0.9 | 0.9 | 12 | -5 | -6
SMILES | CYP2C19 inh | CYP2C9 activ | CYP2C19 activ | CYP2C9 inhib | CD11b adhes enh | Mac1 fbg inh
COc1ccc(OC)c(C2=NOC(C(=O)Nc3cccnc3)C2)c1 (stereo not drawn) | 76* | 2* | 0.2 | -99 | 2 | 10
CCC(C(=O)N1CCN(c2cccc(Cl)c2)CC1)c1ccccc1 (stereo not drawn) | 95* | 0 | 0 | 100* | 1 | 7
CC(C)[C@H](N)c1nnc(SCc2ccc(Cl)cc2)o1 | 96* | 0.8 | 0 | 15 | 0 | -19
O=C(COc1ncnc2scc(-c3ccc(Cl)cc3)c12)NCc1ccco1 | 26 | 0.8 | 0.7 | 16 | 3 | -12
COC(=O)C1CCN(C(=O)c2ccccc2NC(C)=O)CC1 | 12 | 1 | 0.9 | -2 | 3 | -58
Nc1ccc(-c2nc3ccccc3[nH]2)cc1 | -8 | 1.1 | 1.1 | -11 | 0 | -55

From PubChem
